Reference: the supplement of paper PMC6853941
Values without a mark were called inactive.

Tested on: MCF10A
Assay: perturbation Mahalanobis distance of morphological profile vs DMSO controls (Mahalanobis distance (SD units)); higher = stronger morphological change, active = 7 or more
Conditions: 72 h
Experimental: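 MCF10A cells were seeded onto drugs dispensed acoustically into 384-well plates, using one dose per drug chosen from its human peak plasma concentration, and incubated for 72 h at 37 °C. Cells were stained for DNA, tubulin and mitochondria and imaged; 78 CellProfiler features were extracted, plate-normalised and compared with DMSO wells.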

[1] = screen batch: Batch1_Mahalanobis_Distance
[2] = screen batch: Batch2_Mahalanobis_Distance

Compound	perturbation Mahalanobis distance [1]	perturbation Mahalanobis distance [2]
CN(C)C(=O)C(CCN1CCC(O)(c2ccc(Cl)cc2)CC1)(c1ccccc1)c1ccccc1 [Loperamide] (32 µM)	3.13	2.31
C[C@@H](O[C@@H]1OCCN(Cc2nc(=O)[nH][nH]2)[C@@H]1c1ccc(F)cc1)c1cc(C(F)(F)F)cc(C(F)(F)F)c1 [Aprepitant] (20.7 µM)	5.02	3.18
Clc1ccc2c(c1)C(N1CCNCC1)=Nc1ccccc1O2 [Amoxapine] (9.6 µM)	2.24	3.6
CCCc1nn(C)c2c(=O)[nH]c(-c3cc(S(=O)(=O)N4CCN(C)CC4)ccc3OCC)nc12 [Sildenafil] (0.53 µM)	3.27	4.22
OC(CCN1CCCCC1)(c1ccccc1)C1CCCCC1 (centres undefined) [Trihexyphenidyl] (3.3 µM)	1.96	2.42
CN/C(=C\[N+](=O)[O-])NCCSCc1csc(CN(C)C)n1 [Nizatidine] (7.5 µM)	2.51	2.13
CCCCNc1cc(C(=O)O)cc(S(N)(=O)=O)c1Oc1ccccc1 [Bumetanide] (1 µM)	3.62	2.57
CC12CC3CC(C)(C1)CC(N)(C3)C2 [Memantine] (1.3 µM)	4.28	3.3
NS(=O)(=O)Cc1noc2ccccc12 [Zonisamide] (141.4 µM)	2.42	2.95
CN(C)[C@@H]1C(O)=C(C(N)=O)C(=O)[C@@]2(O)C(O)=C3C(=O)c4c(O)cccc4[C@@](C)(O)[C@H]3C[C@@H]12 [Tetracycline] (45 µM)	4.19	2.42
C[C@]12C=CC(=O)C=C1CC[C@@H]1[C@@H]2[C@@H](O)C[C@@]2(C)[C@H]1CC[C@]2(O)C(=O)CO [Prednisolone] (13.9 µM)	4.8	3.8
OC(c1cc(C(F)(F)F)nc2c(C(F)(F)F)cccc12)C1CCCCN1 (centres undefined) [Mefloquine] (23.8 µM)	13.3 (active)	17.1 (active)
